# Only some compounds are listed: those with a hit (about 7.9% of all), similar ones and a draw of the others.
# MARV entry inh: qHTS for inhibitors of binding or entry into cells for Marburg Virus; AID 540276, 2011; Marburg virus pseudotyped entry inhibition, cell reporter; Potency, µM (top dose mostly 37.8 µM), for the others: at the top dose activity change, negative = inhibition, most hits filed as inhibitors; 300,000 compounds, 1.8% hits; calls by dose curve; tested in HEK293 cells; note: potency is the fitted concentration of half-maximal effect
# HCV inh: qHTS Assay for Inhibitors of Hepatitis C Virus (HCV); Huh7.5.1 HCVcc-Cre infection, luciferase reporter, 44 h; Potency, µM (top dose mostly 41.8 µM), without a hit: top-dose activity change, negative = inhibition, usual class: inhibitors; 340,000 compounds, 3.4% hits; AID 651820, 2012; active = well fitted inhibition curve with a large enough effect; inconclusive = small, poorly fitted or top-dose-only effect, or another doubt; inactive = no such curve, though single readings can be large or run the other way; note: potency is the fitted concentration of half-maximal effect
#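 Cells (1,000/well) were plated 4 h before compound, then infected with HCVcc-Cre virus (~0.5 moi). After 44 h further culture, infection was read as luciferase luminescence following a 15 min substrate incubation at room temperature.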
# FMDV inh: High Throughput Screening for Foot and Mouth Disease Virus Antivirals | FMDV antiviral cell-based qHTS | Potency, µM (doses to about 57.9 µM), without a hit: at the top dose activity change, negative = inhibition, actives largely listed as inhibitors | 410,000 compounds, 1.2% hits | AID 1159524, 2015; calls by dose curve; tested in HEK293T cells; note: read-out not given here; potency is the fitted concentration of half-maximal effect; nearly all actives have a fitted effect of over 45% in size
# HCMV inh: qHTS Assay for inhibitors of the human cytomegalovirus (HCMV). HFF cells, HCMV-luciferase reporter, 72 h; active compounds read low. activity change, negative = inhibition, % at 57.5 µM. 410,000 compounds, 4.5% hits; in the data active = activity change below about -60%; inconclusive = no clear call, values can overlap the other calls; inactive = above about -39%
#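 Steps: HFFs plated, 16 h 37C; compounds added; HCMV-luciferase added to MOI 1 PFU/cell; 72 h 37C; OneGlo reagent, 5 min room temperature; luminescence read, normalized to controls.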
# LASV entry inh: qHTS for Inhibitors of binding or entry into cells for Lassa Virus | Lassa virus pseudotype entry inhibition, cell reporter | Potency, µM (highest dose often 37.9 µM), for the others: at the top dose activity change, negative = inhibition, most hits filed as inhibitors | 300,000 compounds, 1.2% hits | AID 540256, 2011; calls by dose curve; tested in HEK293 cells; note: potency is the fitted concentration of half-maximal effect; nearly all actives have a fitted effect of over 50% in size
# Starred values were filed as active, the others as inactive; ? = inconclusive; . = not tested or not shown; [ ] = dose if it differs, or a comment. % is set by controls: 0 for no effect and ±100 for the full control effect.
SMILES,MARV entry inh,HCV inh,FMDV inh,HCMV inh,LASV entry inh
Cc1ccc(CSc2nnc3ccc(-c4ccncc4)nn23)cc1,.,-17%,1%,-60*,.
Cc1ccc(NC(=O)CN(Cc2ccco2)Cc2ccccc2O)cc1C,?,?,6%,-64*,?
O=c1c2cc(N3CCOCC3)ccc2[nH]c(=S)n1Cc1ccc(Cl)cc1,4%,?,2%,-87*,?
COc1ccc(-c2nc3ccccc3c(=O)n2NC(=S)N(C)C)cc1,?,2%,-21%,-33,4%
O=[N+]([O-])c1ccccc1S(=O)(=O)c1ccccc1[N+](=O)[O-],.,5%,-10%,8,.
COc1cc2nc(N3CCNCC3)nc(N)c2cc1OC,?,22µM*,9%,?,4%
CCN(C(=O)C1=COCCO1)c1nc2c(C)cccc2s1,?,-11%[8.37 µM],7%,-40,?
CCOC(=O)C1CCN(c2ncnc3c2nc2n3CCCCC2)CC1,.,.,21%,61,-3%[46.1 µM]
N=c1sc2c(n1Cc1ccccc1)CCCC2,?,1%,.,-35,7%
COc1cccc(NC(=O)N[C@H]2CC[C@@]34CCCN3C(=O)CCC[C@H]4[C@H]2C)c1,.,.,.,45,.
CCCCN(C)CCCNC(=O)C1CCN(c2nc3ccc(CC)cc3s2)CC1,?,.,6%,-108*,?
Cc1cccc(N(CC(O)CON=C2c3ccccc3-c3ccccc32)S(C)(=O)=O)c1 (configuration not stated),23µM*,?,.,?,-4%
Cc1cc(S(=O)(=O)N2CC(=O)N(CCc3ccccc3)C(=O)C2)ccc1F,3%,6%,9%,-89*,-3%
COC(=O)c1ccc(-n2c(C)cc(C(=O)CCl)c2C)cc1,.,6.3µM*,32µM*,-84*,.
N[C@H](Cc1ccc(O)c(O)c1)C(=O)O,16µM*,.,.,.,.
COc1ccccc1N(C)S(=O)(=O)c1ccc(C(=O)Nc2nccs2)cc1,.,11µM*,0%,?,.
CCNC1=C(Cl)C(=O)c2ccccc2C1=O,-19%,?,-25%,-33,-14%
COC(=O)CSC1=C(C#N)C(=O)NC(c2ccccc2)S1 (configuration not stated),19%,13%,7.9µM*,-16,-19%
CCN1CCN(C(=O)C2=CC(c3ccc(OC)cc3)=NS(=O)(=O)N2C)CC1,.,11%,-21%,-64*,.
COc1ccc2cc(-c3nc4ccc(C(=O)O)cc4[nH]3)c(=O)oc2c1,.,.,1µM*,-16,10µM*
COc1cccc(C2CC(c3c(-c4ccccc4)c4cc(Cl)ccc4[nH]c3=O)=NN2S(C)(=O)=O)c1OC (configuration not stated),?,11µM*,?,-6,?
C/C(=N\Nc1nc(N2CCOCC2)nc(N2CCOCC2)n1)c1cccs1,-27%[46.1 µM],-29%,-16%,-19,-22%
COCCN(Cc1ccco1)C(=O)c1cc2c(Cl)nc3ccc(C)cc3c2s1,-5%[46.1 µM],.,-10%,-10,15%[46.1 µM]
Cc1cccc(NC(=O)CSc2nc3ccccc3c(=O)n2C)c1,7.1µM*,10µM*,?,?,?
O=c1c(Cl)c(Cl)cnn1Cc1nnc(-c2ccccc2Br)o1,?,?,?,-99*,-17%[46.1 µM]
SMILES,MARV entry inh,HCV inh,FMDV inh,HCMV inh,LASV entry inh
CCc1ccc(CNCCc2ccccc2F)cc1,-1%,-14%,7%,-72*,?
COc1ccc(C(CNC(=O)COc2ccc(F)cc2Br)N2CCCC2)cc1 (configuration not stated),4.5µM*,?,-24%,-61*,.
O=C(NCc1ccncc1)c1cc(-c2ccc(Cl)cc2)oc1C(F)(F)F,.,11µM*,?,-27,.
Cc1c(NC(=O)c2cc(-c3ccccc3)nc3ccccc23)c(=O)n(-c2ccccc2)n1C,?,-30%,-20%,-15,2%
O=C(Nc1nc2ccccc2[nH]1)NC1CCCCC1,?,-1%,-26%,57,11µM*
CCOC(=O)C1(C)C=C(Nc2ccc(C(=O)O)cc2)C(=O)N1c1ccc(C(=O)O)cc1 (configuration not stated),22%[46.1 µM],.,0%,19,-1%[46.1 µM]
O=C(O)c1ccc2c3n(nc2c1)-c1ccc(Cl)cc1CO3,.,55%,7.9µM*,60,.
COCC(C)n1c(C)cc(C(=O)COC(=O)c2cnc(Cl)c(Cl)c2)c1C (configuration not stated),.,?,-22%,-23,.
CCN(CC)c1ccc(S(=O)(=O)N2CCOCC2)cc1NC(=O)Cn1nc(C)c([N+](=O)[O-])c1C,.,-21%,-4%,0,.
CCC(C)NC(=O)C1CCC(=O)N1CCc1ccccc1 (configuration not stated),28%,24%,7%,29,-10%

# Source: PubChem
